This note sets out measurements from paper PMC7862700, “An all-to-all approach to the identification of sequence-specific readers for epigenetic DNA modifications on cytosine”.

What all share (test): DAPPL (digital affinity profiling via proximity ligation, sequencing); 10 mM Tris-HCl pH 7.5, 50 mM NaCl, 1 mM DTT, 4% glycerol, room temperature, 30 min; GST-TFs on glutathione beads, 16-mer random dsDNA library, 0.1% formaldehyde crosslink after washing; high values mean tight binding
Holding throughout (details): protein: recombinant; tags: N-terminal GST; dsDNA, one strand shown

One assay concerns the target T1, FLI1 (Homo sapiens, UniProt Q01543 1-452).
T1 sequence: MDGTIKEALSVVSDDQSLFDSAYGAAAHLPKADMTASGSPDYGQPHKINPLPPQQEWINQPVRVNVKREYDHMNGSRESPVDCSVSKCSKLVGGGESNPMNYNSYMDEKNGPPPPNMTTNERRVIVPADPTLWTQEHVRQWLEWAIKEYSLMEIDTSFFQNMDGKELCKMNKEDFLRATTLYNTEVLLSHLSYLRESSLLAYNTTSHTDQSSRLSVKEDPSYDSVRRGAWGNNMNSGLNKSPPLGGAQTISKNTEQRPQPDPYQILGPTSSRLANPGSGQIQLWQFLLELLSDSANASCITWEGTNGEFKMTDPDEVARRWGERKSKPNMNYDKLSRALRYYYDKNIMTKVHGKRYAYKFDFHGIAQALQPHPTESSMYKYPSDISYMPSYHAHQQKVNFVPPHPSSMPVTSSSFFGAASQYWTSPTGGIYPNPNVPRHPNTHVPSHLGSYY
In short, it runs like this: (§1)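 After expression in yeast as GST fusions, human transcription factors were bound to glutathione beads, DNA-barcoded and mixed with a tag-only sample. The pools were incubated with 200 nmole of a 16-mer random double-stranded DNA library in Tris/NaCl/DTT/glycerol buffer (30 min, room temperature), washed and crosslinked with 0.1% formaldehyde. Proximity ligation with BsaI/T4 ligase ran for 1 h at 37 °C, before PCR amplification and sequencing on an Illumina NextSeq500. Binding signal is a hexamer's read frequency for a factor divided by its frequency for the tag-only sample.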

Another assay concerns the target T2, ELK1 (Homo sapiens, UniProt P19419 1-428).
T2 sequence: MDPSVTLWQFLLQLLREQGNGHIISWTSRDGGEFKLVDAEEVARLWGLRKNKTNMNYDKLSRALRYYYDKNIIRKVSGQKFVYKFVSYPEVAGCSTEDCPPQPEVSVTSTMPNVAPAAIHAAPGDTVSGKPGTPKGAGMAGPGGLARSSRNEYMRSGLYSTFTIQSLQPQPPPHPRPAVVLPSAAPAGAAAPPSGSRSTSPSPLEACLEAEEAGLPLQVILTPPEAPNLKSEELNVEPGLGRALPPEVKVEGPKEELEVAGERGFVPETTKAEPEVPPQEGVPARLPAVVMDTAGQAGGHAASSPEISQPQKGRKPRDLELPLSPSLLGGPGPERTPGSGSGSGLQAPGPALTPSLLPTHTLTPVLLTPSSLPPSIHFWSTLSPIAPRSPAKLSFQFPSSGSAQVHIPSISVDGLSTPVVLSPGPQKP
Summed up: as §1

In the next assay the target is T3, GABPA (Homo sapiens, UniProt Q06546 1-454).
T3 sequence: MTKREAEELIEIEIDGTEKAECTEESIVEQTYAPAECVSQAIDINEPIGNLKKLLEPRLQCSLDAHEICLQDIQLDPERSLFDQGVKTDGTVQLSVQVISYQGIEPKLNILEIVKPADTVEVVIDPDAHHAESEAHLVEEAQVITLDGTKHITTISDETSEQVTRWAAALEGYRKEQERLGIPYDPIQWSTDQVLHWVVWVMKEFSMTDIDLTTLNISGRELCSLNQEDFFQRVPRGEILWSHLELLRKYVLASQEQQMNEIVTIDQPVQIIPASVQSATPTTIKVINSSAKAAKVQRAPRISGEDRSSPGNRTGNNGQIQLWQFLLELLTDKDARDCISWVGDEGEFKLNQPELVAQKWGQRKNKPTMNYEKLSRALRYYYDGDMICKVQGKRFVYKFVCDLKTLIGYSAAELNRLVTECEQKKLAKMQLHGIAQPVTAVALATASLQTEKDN
In short, it runs like this: as §1

The target in the next assay is T4, ERG (Homo sapiens, UniProt P11308 1-479).
T4 sequence: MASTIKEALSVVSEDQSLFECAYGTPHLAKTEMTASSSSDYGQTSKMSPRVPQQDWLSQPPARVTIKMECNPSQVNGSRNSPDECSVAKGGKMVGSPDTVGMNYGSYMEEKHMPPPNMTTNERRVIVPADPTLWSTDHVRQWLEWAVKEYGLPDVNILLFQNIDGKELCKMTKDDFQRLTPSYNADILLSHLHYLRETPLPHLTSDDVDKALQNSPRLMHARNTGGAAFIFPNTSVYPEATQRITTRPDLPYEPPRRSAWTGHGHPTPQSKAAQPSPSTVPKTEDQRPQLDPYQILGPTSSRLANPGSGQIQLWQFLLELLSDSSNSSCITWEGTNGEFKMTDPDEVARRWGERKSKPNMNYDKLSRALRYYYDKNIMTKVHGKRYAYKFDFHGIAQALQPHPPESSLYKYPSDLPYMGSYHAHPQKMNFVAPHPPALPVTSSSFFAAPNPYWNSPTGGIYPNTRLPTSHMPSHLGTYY
Summed up:
as §1

A further assay addresses ELF1 (Homo sapiens, UniProt P32519 1-619). Summed up: as §1
The target in the next assay is T5, EHF (Homo sapiens, UniProt Q9NZC4 1-300).
T5 sequence: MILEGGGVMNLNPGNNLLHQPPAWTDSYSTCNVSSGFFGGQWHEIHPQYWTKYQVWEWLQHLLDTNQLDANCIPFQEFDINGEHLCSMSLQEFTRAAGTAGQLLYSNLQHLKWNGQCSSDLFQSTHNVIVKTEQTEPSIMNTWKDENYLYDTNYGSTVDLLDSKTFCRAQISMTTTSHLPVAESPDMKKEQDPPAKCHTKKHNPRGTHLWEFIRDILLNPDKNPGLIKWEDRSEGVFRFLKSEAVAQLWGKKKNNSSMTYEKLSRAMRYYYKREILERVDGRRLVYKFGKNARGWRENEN
Summed up:
as §1

Another assay concerns the target SPI1 (Homo sapiens, UniProt P17947 1-270). Summed up:
as §1

The next assay addresses SPIB (Homo sapiens, UniProt Q01892 1-262). In short, it runs like this: as §1
Another assay addresses T6, ELK3 (Homo sapiens, UniProt P41970 1-407).
T6 sequence: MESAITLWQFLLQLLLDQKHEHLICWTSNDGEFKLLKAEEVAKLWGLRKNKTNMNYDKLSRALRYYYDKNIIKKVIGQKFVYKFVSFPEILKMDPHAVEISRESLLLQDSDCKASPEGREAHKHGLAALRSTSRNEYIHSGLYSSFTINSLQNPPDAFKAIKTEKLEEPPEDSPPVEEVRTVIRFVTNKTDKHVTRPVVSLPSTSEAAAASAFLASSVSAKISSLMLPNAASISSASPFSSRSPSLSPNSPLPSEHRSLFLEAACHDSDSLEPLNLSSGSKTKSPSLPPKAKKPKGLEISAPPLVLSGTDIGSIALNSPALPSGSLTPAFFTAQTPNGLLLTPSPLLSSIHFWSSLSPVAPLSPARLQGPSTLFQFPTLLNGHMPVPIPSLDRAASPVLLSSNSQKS
Summed up:
as §1

In another assay the target is T7, FEV (Homo sapiens, UniProt Q99581 1-238).
T7 sequence: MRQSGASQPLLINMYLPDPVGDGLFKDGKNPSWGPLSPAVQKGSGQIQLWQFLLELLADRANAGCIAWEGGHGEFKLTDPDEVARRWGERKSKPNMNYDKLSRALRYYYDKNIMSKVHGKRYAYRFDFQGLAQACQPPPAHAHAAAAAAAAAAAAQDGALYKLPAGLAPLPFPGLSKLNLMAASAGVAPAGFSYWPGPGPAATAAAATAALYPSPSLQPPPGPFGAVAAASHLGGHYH
In short, it runs like this: as §1

Sequence of SPIB (Q01892 whole entry): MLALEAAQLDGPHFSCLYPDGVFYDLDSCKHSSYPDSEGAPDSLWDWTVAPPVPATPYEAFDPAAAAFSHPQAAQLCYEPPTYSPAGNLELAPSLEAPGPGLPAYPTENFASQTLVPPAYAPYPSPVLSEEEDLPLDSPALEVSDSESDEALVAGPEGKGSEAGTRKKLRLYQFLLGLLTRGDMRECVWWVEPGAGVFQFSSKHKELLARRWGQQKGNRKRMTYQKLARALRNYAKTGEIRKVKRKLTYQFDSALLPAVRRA
Sequence of ELF1 (P32519 whole entry): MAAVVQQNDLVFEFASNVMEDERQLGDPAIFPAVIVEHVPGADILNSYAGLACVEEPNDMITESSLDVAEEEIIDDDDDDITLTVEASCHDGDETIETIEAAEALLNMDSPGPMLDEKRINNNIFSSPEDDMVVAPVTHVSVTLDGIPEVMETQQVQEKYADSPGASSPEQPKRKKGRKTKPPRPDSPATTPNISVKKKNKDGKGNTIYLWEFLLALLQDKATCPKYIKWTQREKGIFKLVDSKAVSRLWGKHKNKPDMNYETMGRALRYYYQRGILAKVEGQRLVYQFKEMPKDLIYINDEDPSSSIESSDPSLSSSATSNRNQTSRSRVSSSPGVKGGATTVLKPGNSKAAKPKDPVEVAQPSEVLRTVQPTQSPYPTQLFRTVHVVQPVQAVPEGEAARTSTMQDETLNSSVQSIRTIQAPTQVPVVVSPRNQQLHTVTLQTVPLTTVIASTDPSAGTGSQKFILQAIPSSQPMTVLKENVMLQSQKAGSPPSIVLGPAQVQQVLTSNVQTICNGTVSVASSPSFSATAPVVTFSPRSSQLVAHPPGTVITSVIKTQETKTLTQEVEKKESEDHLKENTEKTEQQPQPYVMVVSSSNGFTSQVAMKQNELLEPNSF

As for ACATGG, the binding signal in the assay with FLI1 is 1.17 fold enrichment (6-mer frequency, TF over GST control); in the assay with ELK1 it was 1.13 fold enrichment (6-mer frequency, TF over GST control); with GABPA it was 1.15 fold enrichment (6-mer frequency, TF over GST control); with ERG it was 1.16 fold enrichment (6-mer frequency, TF over GST control); in the assay with ELF1 it was 1.15 fold enrichment (6-mer frequency, TF over GST control); in the assay with EHF, 1.1 fold enrichment (6-mer frequency, TF over GST control). Moreover, the binding signal is 1.14 fold enrichment (6-mer frequency, TF over GST control) with SPI1; 1.04 fold enrichment (6-mer frequency, TF over GST control) in the assay with SPIB; 1.09 fold enrichment (6-mer frequency, TF over GST control) with ELK3; 1.04 fold enrichment (6-mer frequency, TF over GST control) with FEV.
